From the supplement of paper PMC12045047
Structures can show the parent of a compound that is named as a salt. Unmarked numbers belong to inactive results.

Tested on: primary human airway basal cells (HBEC, luciferase-transduced)
Assay: proliferation (luciferase bioluminescence) Z score relative to plate mean; higher = more proliferation / more cells, active = 1.96 or more
Conditions: donor: 1, library: ENZO Libraries, 4 days
Protocol: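 Primary human bronchial epithelial (airway basal) cells from two donors, lentivirally transduced with pHIV-Luc-ZsGreen, were seeded at 2000 cells/well in 384-well plates in FAD medium with ENZO or Prestwick library compounds and cultured for 4 days. Luciferin was then added and bioluminescence was read as a measure of cell number. Relative light units were converted to Z scores against the plate, and the mean of triplicate wells is reported.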

| Compound | proliferation (0.5 µM) | proliferation (5 µM) |
| --- | --- | --- |
| C=C1C(=O)O[C@@H](CCC)[C@@H]1C(=O)O [Butyrolactone 3] | -0.342 | 0.149 |
| CC(NC(=O)c1ccccc1/N=C/c1c(O)ccc2ccccc12)c1ccccc1 (stereo not given) [Sirtinol] | -0.129 | -0.361 |
| NC(=O)c1ccncc1 [Isonicotinamide] | 0.125 | -0.0123 |
| O=C1Nc2ccc(I)cc2/C1=C/c1cc(Br)c(O)c(Br)c1 | -0.115 | -0.66 |
| O=C1CCc2c(ccc3ccccc23)O1 [Splitomicin] | -0.477 | -0.269 |
| N#C/C(=C\c1ccc(O)c(O)c1)C(=O)NCc1ccccc1 | 0.366 | -0.179 |
| O=C(O)c1ccc2nc(-c3ccccc3)c(-c3ccccc3)nc2c1 | -0.199 | -0.68 |
| Cc1ccc(C(=O)c2cc(/C=C/C(=O)NO)n(C)c2)cc1 | -0.0732 | -0.0538 |
| O=C(O)c1cc(NCc2cc(O)ccc2O)ccc1O [2-Hydroxy-5-(25-dihydroxybenzylamino)benzoic acid] | -0.149 | -0.503 |
| Oc1cc(O)cc(/C=C/c2ccc(O)c(O)c2)c1 [Piceatannol] | -0.115 | 1.52 |
| CC[C@H](C)[C@H](N)C(=O)N1CCSC1 [P32/98 hemifumarate salt] | -0.342 | -0.616 |
| CC(C)c1cnc(NC(=O)Cc2ccccc2)s1 | 0.304 | 0.142 |
| Nc1c(O)cc(O)cc1C=Cc1ccc(O)cc1 [Aminoresveratrol sulfate] | 0.00314 | 1.56 |
| O=C(c1ccc(Cl)cc1Cl)n1nnc2ccccc21 | -0.0821 | 0.316 |
| Nc1ccc(CC(CC(=O)O)C(=O)O)cc1 [4-Amino-D L-benzylsuccinic acid] | 0.379 | -0.241 |
| CC(C)(C)c1cc(C=C(C#N)C(N)=S)cc(C(C)(C)C)c1O | -0.666 | -0.702 |
| O=Nc1ccc(O)c2ncccc12 | -0.683 | -1.09 |
| N#CC(=C(/N)Sc1ccccc1N)/C(C#N)=C(/N)Sc1ccccc1N | -1.3 | -1.33 |

| Compound | proliferation (0.5 µM) | proliferation (5 µM) |
| --- | --- | --- |
| N#C/C(=C\c1ccc(O)c(O)c1)C(N)=O | -0.0866 | -0.0854 |
| CN(C)CCCn1cc(C2=C(c3c[nH]c4ccccc34)C(=O)NC2=O)c2ccccc21 | 2.64 (active) | -0.932 |
| CC(C)n1cnc2c(NCc3ccccc3)nc(NCCO)nc21 [N9-isopropyl-olomoucine] | -0.31 | -0.285 |
| CCN1C(=O)C=CC1=O [N-Ethylmaleimide] | 0.0934 | -0.247 |
| O=c1c(-c2ccc(O)cc2)coc2cc(O)cc(O)c12 [Genistein] | 0.674 | 2.14 (active) |
| O=c1c(-c2ccc(O)cc2)coc2cc(O)ccc12 [Daidzein] | 0.207 | 1.72 |
| Oc1ccc(-c2nc(-c3ccc(F)cc3)c(-c3ccncc3)[nH]2)cc1 | 0.995 | 0.0853 |
| CC(C)C(=O)SCCCCCCC(=O)Nc1nc(-c2ccccc2)cs1 | 0.111 | 0.205 |
| Nc1ccccc1NC(=O)CCCCCCC(=O)Nc1ccccc1 | 0.133 | 0.0632 |
| C[C@]1(Cn2ccnn2)[C@H](C(=O)O)N2C(=O)C[C@H]2S1(=O)=O [Tazobactam] | 0.216 | 0.201 |
| C[S+]([O-])c1ccc(-c2nc(-c3ccc(F)cc3)c(-c3ccncc3)[nH]2)cc1 (stereo not given) | 0.838 | 0.0347 |
| CCOC(=O)C1=CN(Cc2ccccc2)C=C(C(=O)OCC)C1c1ccccc1 | 0.415 | 0.65 |
| CC(C)c1cc(/C=C(\C#N)C(=O)NCCCc2ccccc2)cc(C(C)C)c1O | -0.208 | -0.405 |
| C[C@H](NC(=O)[C@@H]1CCCN1C(=O)[C@@H]1CCCN1C(=O)[C@@H](O)[C@H](N)Cc1ccccc1)C(N)=O [Apstatin] | -0.513 | -0.193 |
| CO[C@H]1C[C@@H]2CC[C@@H](C)[C@@](O)(O2)C(=O)C(=O)N2CCCC[C@H]2C(=O)O[C@H]([C@H](C)C[C@@H]2CC[C@@H](O)[C@H](OC)C2)CC(=O)[C@H](C)/C=C(\C)[C@@H](O)[C@@H](OC)C(=O)[C@H](C)C[C@H](C)/C=C/C=C/C=C/1C [Rapamycin] | -3.38 | -1.63 |
| NC(=O)c1cccc(-c2cccc(OC(=O)NC3CCCCC3)c2)c1 | 0.0752 | 0.55 |
| O=C(CCCN1C(=O)c2cccc3cccc(c23)C1=O)NO [Nullscript] | 0.202 | -0.00941 |
